Rows were chosen to be rich in hits. Some 6.5% of all compounds tested hit in one or more screens of this group.
Giardia killer – Giardia lamblia killing | 340,000 compounds, 0.15% hits | Giardia lamblia trophozoite viability | activity change, % at 7.66 µM, hits read low; in the data active means activity change below about -80%; inconclusive means between about -30% and that limit;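 further: parasites exposed to compound for two days anaerobically before the ATP read; on the % scale 0 is the no-effect control and ±100 the full control effect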
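Giardia trophozoites, 100 cells per well, were exposed to compounds for 48 hrs at 37 deg C under anaerobic conditions; viability was then read as ATP content by bioluminescence after 15-30 min at room temperature.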
HT1080-NT tox – kills 2HG-producing HT-1080-NT fibrosarcoma cells; HT-1080-NT fibrosarcoma viability, CellTiter-Glo ATP luminescence, 48 h; Potency, µM (series often up to 46.1 µM), without a hit: at the top dose activity, negative = less viability, hits mostly cytotoxic; 360,000 compounds, 1.6% hits; AID 686970;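 further: NT is the 2HG producing partner of a matched IDH1 knockdown line; potency means the concentration at half of the fitted maximal effect; 0% = DMSO-treated cells and -100% = media-only wells without cells; nearly all actives have a fitted effect of over 55% in size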
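Viability of the 2HG-overproducing fibrosarcoma line after 48 hours of compound exposure at 37 degrees C was determined by luminescence with CellTiter-Glo, and concentration-effect curves were then fitted and categorized.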
HT1080 IDH1KD tx – HT-1080 IDH1 knockdown cell toxicity (counter line) | HT-1080 IDH1 knockdown viability, ATP luminescence, 48 h | Potency, µM (titrated, usually from 46.1 µM), without a hit: top-dose activity, negative = toxicity, most hits filed as cytotoxic | 360,000 compounds, 2% hits | AID 686971;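 further: potency means the concentration at half of the fitted maximal effect; 0% = DMSO wells and -100% = cell-free medium wells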
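In this qHTS, HT-1080 cells depleted of IDH1 are exposed for 48 h at 37 °C to compound titrations. Toxicity is scored from CellTiter-Glo luminescence, with DMSO as full viability and medium alone as none.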
IL-1B inflam inh – inhibitors of inflammasome signaling (IL-1 beta secretion); 360,000 compounds, 4.7% hits; activity change, % at 57.5 µM; THP-1 LPS/ATP IL-1B secretion, AlphaLISA, 16 h; hits give low values; in the data active means activity change below about -50%; inconclusive means mostly about -30% to -49%; further: on the % scale 0 is the no-effect control and ±100 the full control effect
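Secreted IL-1B measured by AlphaLISA bead assay after 16 h compound exposure of THP-1 cells; compounds (final up to 57.5 uM) added 1 h before LPS (250 ng/mL) and ATP (1.25 mM) stimulation; lower signal means less secretion.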
TGFb inhibitor – inhibitors of TGF-b signaling; Potency, µM (series often up to 46.1 µM), for the others: at the top dose activity, negative = inhibition, hits mostly inhibitors; AID 588855; 410,000 compounds, 1.2% hits; HepG2 CAGA-GFP TGF-b/SMAD3 reporter, GFP fluorescence, 18 h; TGF-beta stimulated, 500 pg/mL final; further: potency means the concentration at half of the fitted maximal effect; on the % scale 0 is the no-effect control and ±100 the full control effect; nearly all actives have a fitted effect of over 65% in size
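Inhibition was scored as loss of TGF-beta-induced (500 pg/mL final, 18 hours, 37 degrees C) GFP in HEPG2 cells carrying a CAGA-GFP reporter, in DMEM with 1% FBS. Well GFP was summed per cell; Activity was normalised to unstimulated and stimulated DMSO wells, then concentration-response fitting.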
HepG2 tox – HepG2 cytotoxicity, counter-screen for TGF-b inhibitors | HepG2 CAGA-GFP viability, ATP luminescence, 18 h | Potency, µM (top dose mostly 46.1 µM), without a hit: top-dose activity change, negative = cytotoxicity, actives largely listed as cytotoxic | 410,000 compounds, 0.76% hits; further: potency means the concentration at half of the fitted maximal effect
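HepG2 CAGA-GFP cells (1000/well, DMEM with 1% FBS) received compound, then TGF-beta at 500 pg/mL final, and were incubated 18 hours at 37 degrees C. Viability was read by CellTiter-Glo luminescence. Media-only wells were set as complete cell-killing and DMSO as no toxicity.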
Starred values were filed as active, the others as inactive; i = inactive; ? = inconclusive; / = no result shown; [ ] = another dose, or the depositor's remark. Unless noted, the call rests on the fitted dose curve; in most records, active means well fitted curve in the direction sought with a large enough effect; inconclusive means small, poorly fitted or top-dose-only effect, or another doubt; inactive means no such curve, though single readings can be large; an effect the other way counts as inactive or inconclusive.

SMILES	Giardia killer	HT1080-NT tox	HT1080 IDH1KD tx	IL-1B inflam inh	TGFb inhibitor	HepG2 tox
CN(C)CCN1C(=O)C(=O)/C(=C(/O)c2ccc(S(=O)(=O)N3CCOCC3)cc2)C1c1ccccc1 (stereo unspecified)	3.2	-21.1%	-21.3%[9.24 µM]	17.7	-2.1%	-6.9%
N#Cc1ccc(OCC(=O)N2CCN(S(=O)(=O)c3cccs3)CC2)cc1	-17.7	-0.1%	-20.8%	0.4	0.2%	0.2%
CCCCN(C(=O)CCC(=O)Nc1cc(C)on1)C(C(=O)NC1CCCC1)c1ccc(F)cc1 (stereo unspecified)	11.9	-14.8%	-19.8%	-77.0*	-15.1%	-1.3%
CCc1nc2ccc(C(=O)NC3CCN(Cc4ccccc4)CC3)cn2c1N(C)Cc1cccs1	/	?	?	-52.2*	?	-40.6%
C[C@@H](C[C@@H](O)[C@H](O)C(C)(C)O)[C@@H]1CC[C@]2(C)C3=CC[C@H]4C(C)(C)C(=O)CC[C@]4(C)[C@H]3CC[C@@]12C	10.1	1.0%	4.1%	-53.2*	11.2µM*	11.2µM*
CCOc1ccccc1NC(=O)CN(c1nccs1)S(=O)(=O)c1ccc(N)cc1	7.1	0.4%	-2.4%	-9.8	2.3%	-3.4%
CC(C(=O)NC(c1ccccc1)c1ccccc1)N1CCOCC1 (stereo unspecified)	1.7	3.2%	19.6%	5.8	0.0%	-3.2%
Cc1ccc(-n2c(N)c(C(=O)Nc3ccccc3F)sc2=S)cc1C	-9.7	-8.2%	-14.6%	-54.4*	-14.4%	-21.4%
CC(C)OC(=O)c1c(NC(=O)c2ccco2)sc2c1CCCCC2	-6.2	-28.1%	?	-12.8	2.9%	3.7%
CCOc1ccc(NC(=O)OCCN2CCN(CCc3ccccc3)C(C)C2)cc1 (stereo unspecified)	-20.0	2.0%	-1.4%	-69.8*	3.7%	-24.3%
Cc1cccc(CN2CCN(C(=O)CCl)CC2)c1	4.8	-4.0%	?	-106.0*	?	-41.4%
O=C(c1cc(-c2ccc(O)cc2)on1)N1CCN(c2ccc(F)cc2)CC1	-18.7	?	-2.4%	-20.8	-17.4%	-19.0%
CSc1ccc(CCNC(=O)C2CCCN(c3ncnc4c3nc3n4CCCCC3)C2)cc1 (stereo unspecified)	-7.0	-5.4%	-5.7%	-68.6*	-16.6%	-19.3%
COc1cc(/C=N/Nc2nc3ccccc3[nH]2)ccc1O	-1.7	9.8%	5.7%	-104.7*	-28.9%	-17.6%
CCn1c(-c2ccccc2)c(C(=O)CCl)c2ccccc21	-12.8	?	20.6µM*	-108.1*	3.2%	8.7%
CCN(c1ccccc1)S(=O)(=O)c1cc(-c2onc(C)c2C)ccc1OC	/	/	/	/	-8.0%	-26.7%
c1ccc(CCCNCCCn2cnc3c(OCc4ccccc4)ncnc32)cc1	34.7	-22.6%	?	-85.7*	?	-100.5%
Cc1ccc(N(CC(O)Cn2c3ccccc3c3ccccc32)S(=O)(=O)c2ccc(F)cc2)cc1 (stereo unspecified)	/	/	/	/	8.91µM*	14.1µM*
S=C(Nc1ccccc1)N1CCn2c(nc3ccccc32)C1	-19.8	4.1%	5.3%	37.0	1.4%	1.3%
CCCCOC(=O)c1ccc(NC(=O)c2cc3c(=O)n4cccc(C)c4nc3n2C)cc1	/	/	/	/	-7.7%	18.2%
CCN(CC)CCNC(=O)c1ccc(NC(=O)c2cn(-c3ccc(F)cc3)nc2-c2cccc(OC)c2)cc1	17.2	23.1µM*	20.6µM*	-89.6*	?	i
O=C(CN1CCN(c2cccc(C(F)(F)F)c2)CC1)N(C1CC1)C1CCS(=O)(=O)C1 (stereo unspecified)	0.4	2.9%	0.7%	0.0	6.5%	7.0%
CCCN(CC(=O)Nc1ccccc1C)C(=O)c1ccc(N2CCCC(C)C2)c([N+](=O)[O-])c1 (stereo unspecified)	-14.4	-18.5%	-16.3%	-71.3*	?	-11.9%
COc1cc(C2=NOC(C(=O)NCc3ccco3)C2)cc(OC)c1OC (stereo unspecified)	-11.4	/	/	37.5	24.5%	-6.3%
COc1ccccc1N1CCN(C(=O)c2cccc(NC3=NC4CS(=O)(=O)CC4S3)c2)CC1 (stereo unspecified)	28.9	11.1%	-1.5%	-11.5	-8.6%	-16.2%
SMILES	Giardia killer	HT1080-NT tox	HT1080 IDH1KD tx	IL-1B inflam inh	TGFb inhibitor	HepG2 tox
COc1ccccc1-c1nnc(NC(=O)C2CCCN2S(=O)(=O)c2cccs2)o1 (stereo unspecified)	/	-2.3%	-0.9%	14.2	-18.1%	-32.9%
COc1ccc2cc3cc(C(=O)NCCN4CCc5ccccc5C4)oc3nc2c1	8.0	-23.9%	?	-19.8	0.0%	-49.0%
COc1cccc(CN2CCNC(=O)C2CC(=O)NCCOc2cccnc2)c1OC (stereo unspecified)	-6.8	0.0%	3.4%	-17.7	20.6%	5.1%
Cc1ccc(CCNC(=O)c2ccc(CSCc3ccc(C)cc3)o2)cc1	/	/	/	/	?	-20.8%
O=C(CNC(=O)c1ccccc1Cl)N/N=C/c1ccc2c(c1)OCO2	0.5	-29.1%	?	-5.2	-3.3%	0.0%
O=C(COC(=O)C1CCN(S(=O)(=O)c2ccc(Cl)c(C(F)(F)F)c2)CC1)NCc1ccco1	-12.2	2.5%	2.0%	3.1	0.5%	2.1%
COc1ccccc1OCC(=O)Nc1ccc(S(=O)(=O)Nc2nccs2)cc1	-11.6	11.7%	16.6%	-2.0	-23.9%	-6.9%
COc1cccc2sc3cc(C#CC4(O)CCCCC4)ccc3c(=O)c12	-0.6	?	?	?	7.08µM*	7.08µM*
Fc1ccccc1CNC(=S)Nc1cccc(C(F)(F)F)c1	7.1	-12.5%	-3.4%	-98.1*	?	-37.8%
CCOC(=O)C1CCCN(S(=O)(=O)CCNC(=O)c2ccccc2)C1 (stereo unspecified)	-0.8	-1.1%	-1.0%	?	14.6%	7.6%
Cc1cc(OC(F)F)ccc1NC(=O)Nc1ccc2c(c1)OCO2	4.3	-6.7%	-0.5%	-23.1	-5.8%	-2.1%
CCc1ccc(/C=C2\SC(N3CCCC3)=NC2=O)cc1	12.3	-0.6%	-6.4%	-60.4*	-2.8%	3.1%
COc1ccc(CNCCC(c2ccc3c(c2)OCO3)c2ccccc2OC)cc1 (stereo unspecified)	/	/	/	/	?	10µM*
Cc1ccccc1C(=O)Nc1c(-c2cccs2)c(=O)c2ccccc2n1C	12.2	-2.0%	-1.6%	13.8	-0.1%	7.8%
COc1ccc(C2C(C(C)=O)=C(C)Nc3ncnn32)cc1[N+](=O)[O-] (stereo unspecified)	-17.6	?	18.0%	-11.6	5.4%	-0.7%
O=C1Nc2ccccc2Nc2ccc([N+](=O)[O-])cc21	4.4	3.0%	-0.9%	18.2	-0.1%	-0.4%
O=C(Nc1ccc(Oc2ccccc2)cc1)c1ccc2sc([C@H]3C[C@H](O)[C@@H](CO)O3)nc2c1	/	7.31µM*	2.59µM*	62.6	-0.7%	-28.2%
